Experimental findings from PubChem BioAssay (EPA / NIEHS) are described below.

Calls of active or inactive are those of the source. How the source made its calls: active means hit-call score of the fitted dose curve at least 0.9, where 1 is the maximum; inactive means score below 0.9.

Read-out in assay [1]: Monokine induced gamma interferon (MIG), CXCL9 (gene 4283)
Nature of the assay: BSK_hDFCGF_MIG: BioMAP Diversity Plus: hDFCGF Assay for Monokine induced gamma interferon (MIG) Biomarker Activity (AID 2283063). The settings on record: primary human foreskin fibroblasts; actives raise or lower the signal. An outline of the steps:
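ELISA read-out of MIG from primary human dermal fibroblasts 24 h post-dosing. Gain or loss of signal fitted bidirectionally, DMSO as baseline.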

Read-out in assay [2]: Matrix Metallopeptidase 1 (MMP1), MMP1 (gene 4312)
Description: BSK_hDFCGF_MMP1: BioMAP Diversity Plus: hDFCGF Assay for Matrix Metallopeptidase 1 (MMP1) Biomarker Activity (AID 2283064). The settings on record: primary human foreskin fibroblasts; actives raise or lower the signal. An outline of the steps: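 MMP1 levels quantified by ELISA 24 h after dosing human dermal fibroblast cultures, with parallel SRB total-protein staining for overt cytotoxicity. Data fitted in both directions against DMSO baseline.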

Read-out in assay [3]: Vascular cell adhesion molecule 1 (VCAM1), VCAM1 (gene 7412)
Description: BSK_hDFCGF_VCAM1: BioMAP Diversity Plus: hDFCGF Assay for Vascular cell adhesion molecule 1 (VCAM1) Biomarker Activity (AID 2283065).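 On AC50: VCAM-1 protein level quantified by ELISA after 24 h chemical exposure.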 As to conditions: primary human foreskin fibroblasts; actives raise or lower the signal. An outline of the steps: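 Primary human foreskin fibroblasts (hDFCGF system) were dosed with chemical and VCAM-1 was measured by ELISA 24 h later. Bidirectional curve fitting used DMSO as negative control and activity baseline.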

Read-out in assay [4]: Plasminogen activator inhibitor-1 (PAI1), SERPINE1 (gene 5054)
Description: BSK_hDFCGF_PAI1: BioMAP Diversity Plus: hDFCGF Assay for Plasminogen activator inhibitor-1 (PAI1) Biomarker Activity (AID 2283066). The settings on record: primary human foreskin fibroblasts; actives raise or lower the signal. An outline of the steps:
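PAI-1 levels in human dermal foreskin fibroblasts were quantified by ELISA 24 h after dosing, with gain or loss analysed against DMSO. Overt cytotoxicity was checked by sulforhodamine B total-protein staining in parallel cultures.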

Read-out in assay [5]: Intercellular Adhesion Molecule 1 (ICAM1), ICAM1 (gene 3383)
Description: BSK_KF3CT_ICAM1: BioMAP Diversity Plus: KF3CT Assay for Intercellular Adhesion Molecule 1 (ICAM1) Biomarker Activity (AID 2283067). As to conditions: primary human keratinocytes with fibroblasts; actives raise or lower the signal. An outline of the steps: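 Human keratinocyte plus foreskin fibroblast primary co-culture was exposed to chemical for 24 h. ICAM-1 was then quantified by ELISA, and the data were fit bidirectionally against DMSO as the negative control and baseline.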

Read-out in assay [6]: Interferon-gamma inducible Protein 10 (IP10), CXCL10 (gene 3627)
Nature of the assay: BSK_KF3CT_IP10: BioMAP Diversity Plus: KF3CT Assay for Interferon-gamma inducible Protein 10 (IP10) Biomarker Activity (AID 2283068). As to conditions: primary human keratinocytes with fibroblasts; actives raise or lower the signal. An outline of the steps:
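KF3CT co-culture (keratinocytes + foreskin fibroblasts), 24 h compound, IP-10 by ELISA; bidirectional fit vs DMSO baseline.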

The nature of assay [7]: BSK_KF3CT_SRB: Viability Assessment in the BioMAP Diversity Plus: KF3CT Assay (AID 2283069).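 Further: read 24 h after compound addition.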 As to conditions: primary human keratinocytes with fibroblasts. An outline of the steps:
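Cytotoxicity was gauged by SRB staining (0.1% SRB, 10% TCA fixation, 560 nm) of parallel cultures at 24 h. The cells were primary human skin keratinocytes co-cultured with fibroblasts, and activity was fitted in both directions against DMSO.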

Read-out in assay [8]: Interleukin-1 alpha (IL1a), IL1A (gene 3552)
Description: BSK_KF3CT_IL1a: BioMAP Diversity Plus: KF3CT Assay for Interleukin-1 alpha (IL1a) Biomarker Activity (AID 2283070). The settings on record: primary human keratinocytes with fibroblasts; actives raise or lower the signal. The procedure, abridged: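 IL-1a was detected by ELISA 24 h after chemical treatment of a co-culture of human skin keratinocytes and foreskin fibroblasts. Gain or loss of signal was fitted against the DMSO baseline.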

Read-out in assay [9]: TIMP metallopeptidase inhibitor 2 (TIMP2), TIMP2 (gene 7077)
Description: BSK_KF3CT_TIMP2: BioMAP Diversity Plus: KF3CT Assay for TIMP metallopeptidase inhibitor 2 (TIMP2) Biomarker Activity (AID 2283071). The settings on record: primary human keratinocytes with fibroblasts; actives raise or lower the signal. The procedure, abridged: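 TIMP-2 measured by ELISA at 24 h in human keratinocyte/fibroblast primary co-cultures exposed to chemicals. Both increases and decreases were fitted against DMSO. Parallel cultures were stained with SRB for total protein as an overt-cytotoxicity check.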

Read-out in assay [10]: Transforming growth factor beta 1 (TGFb1), TGFB1 (gene 7040)
Description: BSK_KF3CT_TGFb1: BioMAP Diversity Plus: KF3CT Assay for Transforming growth factor beta 1 (TGFb1) Biomarker Activity (AID 2283072). As to conditions: primary human keratinocytes with fibroblasts; actives raise or lower the signal. An outline of the steps: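 ELISA quantifies TGF-b1 at 24 h post-dose in a primary human skin co-culture of keratinocytes and fibroblasts, with gain or loss judged against DMSO. Parallel SRB total-protein staining flags overt cytotoxicity.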

Read-out in assay [11]: C-C motif chemokine 2 (Homo sapiens) (UniProt P13500)
Description: BSK_KF3CT_MCP1: BioMAP Diversity Plus: KF3CT Assay for Monocyte Chemoattractant Protein 1 (MCP1/CCL2) Biomarker Activity (AID 2283073). As to conditions: primary human keratinocytes with fibroblasts; actives raise or lower the signal. The procedure, abridged: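 Human keratinocyte plus foreskin fibroblast primary co-culture exposed to chemical for 24 h. MCP-1 levels measured by ELISA. Bidirectional curve fitting relative to DMSO negative control as baseline.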

Read-out in assay [12]: Matrix Metallopeptidase 9 (MMP9), MMP9 (gene 4318)
Nature of the assay: BSK_KF3CT_MMP9: BioMAP Diversity Plus: KF3CT Assay for Matrix Metallopeptidase 9 (MMP9) Biomarker Activity (AID 2283074).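 On AC50: MMP9 protein level quantified by ELISA in the co-culture.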 The settings on record: primary human keratinocytes with fibroblasts; actives raise or lower the signal. An outline of the steps: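 MMP-9 quantified by ELISA after 24 h chemical treatment of primary human skin keratinocyte/fibroblast co-cultures; gain or loss fitted against DMSO, with parallel SRB staining (0.1% SRB, 560 nm) for overt cytotoxicity.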

Read-out in assay [13]: urokinase plasminogen activator (uPA), PLAU (gene 5328)
Description: BSK_KF3CT_uPA: BioMAP Diversity Plus: KF3CT Assay for urokinase plasminogen activator (uPA) Biomarker Activity (AID 2283075). As to conditions: primary human keratinocytes with fibroblasts; actives raise or lower the signal. An outline of the steps:
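ELISA read-out of uPA 24 h after dosing human skin keratinocytes co-cultured with foreskin fibroblasts. Signal change fitted both ways relative to DMSO; sulforhodamine B on parallel cultures marks overt cytotoxicity.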

Read-out in another assay: CD40, CD40 (gene 958)
Description: BSK_LPS_CD40: BioMAP Diversity Plus: LPS Assay for CD40 Biomarker Activity (AID 2283076). As to conditions: primary human HUVEC with PBMC; actives raise or lower the signal. An outline of the steps:
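Primary human umbilical vein endothelial cells co-cultured with peripheral blood mononuclear cells, LPS-stimulated, were dosed with chemical and read 24 h later. CD40 levels were measured by ELISA and fitted bidirectionally against DMSO as negative control and baseline.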

Read-out in assay [14]: E-selectin (Homo sapiens) (UniProt P16581)
Nature of the assay: BSK_LPS_Eselectin: BioMAP Diversity Plus: LPS Assay for Eselectin Biomarker Activity (AID 2283077). The settings on record: primary human HUVEC with PBMC; actives raise or lower the signal. An outline of the steps:
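Human umbilical vein endothelial cells co-cultured with peripheral blood mononuclear cells under LPS stimulation; E-selectin measured by ELISA 24 h after chemical dosing. Activity fitted bidirectionally against DMSO as negative control and baseline.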

Read-out in assay [15]: Interleukin-8 (IL8), CXCL8 (gene 3576)
Description: BSK_LPS_IL8: BioMAP Diversity Plus: LPS Assay for Interleukin-8 (IL8) Biomarker Activity (AID 2283078). The settings on record: primary human HUVEC with PBMC; actives raise or lower the signal. The procedure, abridged:
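Human umbilical vein endothelial cells co-cultured with PBMC were stimulated with LPS; IL-8 levels were measured by ELISA 24 h after chemical dosing. Activity was fitted bidirectionally against DMSO as negative control and baseline.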

Assay [16] is described as follows: BSK_LPS_SRB: Viability Assessment in the BioMAP Diversity Plus: LPS Assay (AID 2283079).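 Further: total protein by sulforhodamine B absorbance as a cytotoxicity measure; measured one day after compound addition; fitted in both directions against DMSO so loss or gain of signal counts.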 The settings on record: primary human HUVEC with PBMC. An outline of the steps: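 Human umbilical vein endothelial cells co-cultured with PBMC (LPS system) were dosed for 24 h. Total protein was stained with 0.1% sulforhodamine B after 10% TCA fixation, read at 560 nm, and fitted bidirectionally against DMSO baseline.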

Read-out in assay [17]: Interleukin-1 alpha (IL1a), IL1A (gene 3552)
Description: BSK_LPS_IL1a: BioMAP Diversity Plus: LPS Assay for Interleukin-1 alpha (IL1a) Biomarker Activity (AID 2283080). The settings on record: primary human HUVEC with PBMC; actives raise or lower the signal. An outline of the steps:
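Human umbilical vein endothelial cells co-cultured with peripheral blood mononuclear cells were LPS-stimulated and exposed to test chemicals for 24 h. IL-1 alpha was quantified by ELISA, with bidirectional curve fitting against DMSO as the negative control and baseline.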

Read-out in assay [18]: Monocyte Chemoattractant Protein-1 (MCP1), CCL2 (gene 6347)
Nature of the assay: BSK_LPS_MCP1: BioMAP Diversity Plus: LPS Assay for Monocyte Chemoattractant Protein-1 (MCP1) Biomarker Activity (AID 2283081). As to conditions: primary human HUVEC with PBMC; actives raise or lower the signal. An outline of the steps: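 HUVEC plus PBMC co-culture (human primary cells, LPS system) exposed to test chemical for 24 h; MCP-1 measured by ELISA. Bidirectional curve fitting against DMSO baseline; parallel SRB total-protein staining flags overt cytotoxicity.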

Assay [19] is described as follows: BSK_LPS_PGE2: BioMAP Diversity Plus: LPS Assay for Prostaglandin E2 (PGE2) Biomarker Activity (AID 2283082). As to conditions: primary human HUVEC with PBMC; actives raise or lower the signal. The procedure, abridged:
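PGE2 release measured by ELISA in an LPS-activated co-culture of human umbilical vein endothelial cells and peripheral blood mononuclear cells, read at 24 h post-dosing. DMSO served as baseline for bidirectional curve fitting.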

Broadly, the AC50 is the concentration giving half of the maximal activity seen.

Chain of E-selectin (Homo sapiens) (P16581 whole entry, looked up): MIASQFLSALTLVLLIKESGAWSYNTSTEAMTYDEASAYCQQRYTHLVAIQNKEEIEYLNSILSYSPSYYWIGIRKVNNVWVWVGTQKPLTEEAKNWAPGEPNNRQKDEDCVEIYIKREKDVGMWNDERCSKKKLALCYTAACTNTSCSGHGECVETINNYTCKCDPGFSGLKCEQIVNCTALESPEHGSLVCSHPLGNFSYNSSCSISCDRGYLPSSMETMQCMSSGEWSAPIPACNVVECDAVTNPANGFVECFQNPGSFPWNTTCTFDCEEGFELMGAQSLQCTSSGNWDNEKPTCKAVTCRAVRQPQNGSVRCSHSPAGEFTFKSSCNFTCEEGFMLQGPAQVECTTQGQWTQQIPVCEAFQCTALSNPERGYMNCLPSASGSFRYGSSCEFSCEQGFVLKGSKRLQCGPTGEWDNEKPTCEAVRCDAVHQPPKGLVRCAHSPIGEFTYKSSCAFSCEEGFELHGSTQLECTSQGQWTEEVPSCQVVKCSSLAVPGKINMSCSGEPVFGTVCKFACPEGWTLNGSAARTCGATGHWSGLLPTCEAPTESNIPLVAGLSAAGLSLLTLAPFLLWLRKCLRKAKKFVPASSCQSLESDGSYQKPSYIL

Turning to `CCCOc1ccc(S(=O)(=O)N2CCN(CC)CC2)cc1-c1nc2c(CC)n(Cc3ccccn3)nc2c(=O)[nH]1`, the outcome in assay [1], in assay [2], in assay [3], in assay [4], in assay [5] and in assay [6] was inactive. Moreover, the outcome in [7], in assay [8], in assay [9], in assay [10], in [11] and in assay [12] was inactive. Besides, the outcome in [13] is “inactive”; with CD40, CD40 (gene 958), “inactive”; in assay [14], “inactive”; in [15] it was “inactive”; in [16], “inactive”; in assay [17], “inactive”. Moreover, the outcome in assay [18] and in [19] was inactive.

As to `CCCCCCCCCCCCCCCCOS(=O)(=O)O`, the AC50 was 13.1 µM (active) in [1]; 16.6 µM (active) in assay [2]; 5.95 µM (active) in assay [3]; 9.1 µM (active) in [4]; 14.9 µM (active) in assay [5]; 11.9 µM (active) in assay [6]. Moreover, the AC50 in assay [7] was 15.8 µM (active); in assay [8], 15.6 µM (active); in [9], 19.5 µM (active); in assay [10], 17.4 µM (active); in [11] it was 16.8 µM (active); in [12] it was 18.5 µM (active). The AC50 in assay [13] was 15.6 µM (active). Also, the outcome with CD40, CD40 (gene 958) is “inactive”; in assay [14] it was “inactive”; in [15], “inactive”; in [16], “inactive”; in [17] it was “inactive”; in [18], “inactive”. Moreover, in [19], the outcome was inactive.

Regarding `OC(CCl)CCl`, the outcome in assay [1], in assay [2], in assay [3], in assay [4], in assay [5] and in [6] was inactive. For the same molecule, the outcome in assay [7], in assay [8], in assay [9], in [10], in assay [11] and in assay [12] was inactive. The outcome in assay [13] is “inactive”; with CD40, CD40 (gene 958), “inactive”; in [14], “inactive”; in assay [15], “inactive”; in assay [16], “inactive”; in assay [17], “inactive”. Further, the outcome in assay [18] and in [19] was inactive.
